From PubChem
Anthrax LF inh2: blocks Bacillus anthracis lethal factor protease; multiplex microsphere protease cleavage assay, LF; 360,000 tested, 0.12% active; inhibition, % at 10 µM; AID 588501; P15917; note: plate controls were buffer without enzyme for full effect and enzyme alone for no effect
BoNT F protease: blocks Botulinum neurotoxin F light chain protease; Multiplex microsphere protease cleavage assay, flow cytometry; inhibition, % at 10 µM; AID 588497; 360,000 tested, 0.22% active; in the data active = inhibition above about 35%, passing the limit was not always enough; inconclusive = no clear call, values can overlap the other calls; note: plate controls were buffer without enzyme for full effect and enzyme alone for no effect
Bead autofluor: counter-screen for toxin protease inhibitors: compound fluorescence | compound autofluorescence counterscreen, microsphere flow cytometry; active compounds read high | fluorescence intensity (no concentration beside the values) | 360,000 tested, 3.1% active; in the data active = fluorescence intensity above about 16000; inconclusive = no clear call, values can overlap the other calls
BoNT A protease: blocks Botulinum neurotoxin A light chain protease | AID 588499 | 360,000 tested, 0.17% active | inhibition, % at 10 µM | multiplex microsphere protease substrate cleavage, flow cytometry; note: plate controls were buffer without enzyme for full effect and enzyme alone for no effect
SSB-PriA inh: inhibitors of Klebsiella pneumoniae PriA binding to SSB C-terminal tail; AlphaScreen SSBct-PriA binding, biotinylated peptide; inhibition, % at 33 µM; 430,000 tested, 0.6% active; in the data active = inhibition mostly above about 37%, no sharp cut-off; inactive = mostly below about 20%;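 note: plate controls were negative control peptide for no effect and reference peptide for full effect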
* hit, by the source's call; ? = inconclusive; / = no result shown; + = active, no number. Compounds with a hit are over-represented: about 3.1% of the library has one in this group of screens. Cut-off read from the data, not from the text of the source, unless noted: active = inhibition above about 30%; inconclusive = no clear call, values can overlap the other calls; inactive = below that.

SMILES	Anthrax LF inh2	BoNT F protease	Bead autofluor	BoNT A protease	SSB-PriA inh
c1ccc(-c2csc(Nc3cccnc3)n2)nc1	-2.2	12.7	8285	2.0	71.3*
O=C(Cn1cnc2c(-c3ccc(Cl)cc3)csc2c1=O)Nc1ccc2c(c1)OCO2	/	/	/	/	7.0
O=C(CSc1nc2cc3ccccc3cc2[nH]1)Nc1ccc(F)cc1	-1.1	1.1	23788*	?	-0.2
COc1ccc(Br)c(C(=O)NCCn2ccnc2-c2ncccn2)c1	/	/	/	/	91.0*
CCc1nnc(NC(=O)CSc2nnc3ncccn23)s1	-0.8	-2.8	20884*	?	-2.0
O=C(NCCCN1CCOCC1)c1ccc(CNS(=O)(=O)c2ccc(F)cc2)cc1	1.7	-0.5	16290*	?	-10.1
Cc1ccc(-c2nn3c(C)nnc3s2)cc1NC(=O)c1ccc(-c2ccc(Cl)cc2Cl)o1	1.6	2.2	16181*	?	-3.9
CCOc1cc2[nH]c(=S)n(CCCC(=O)N3CCC4(CC3)OCCO4)c(=O)c2cc1OCC	0.7	-0.5	22729*	-1.1	3.4
O=C(CCN1C(=O)c2ccccc2C1=O)NCc1ccncc1	-1.2	-1.4	9474	-1.3	-17.9
COC(=O)c1sccc1S(=O)(=O)Nc1ccc(-n2nnn(C)c2=O)cc1	/	/	/	/	-6.0
O=C(c1cnn2c1OCCC2)N1CCN(Cc2cccnc2)CC1	/	/	/	/	-13.0
COC(=O)c1cn(CCOc2ccc(C)cc2)c2ccccc12	-2.7	-3.2	22793*	-1.9	-25.1
Cc1ccc2[nH]c(=O)c(NC(N)=S)nc2c1	-3.5	-3.3	20753*	0.0	6.5
COc1ccc(CC(=O)N(CCn2cccn2)c2nc3ccccc3s2)cc1	/	/	/	/	-2.0
CC(NC(=O)COC(=O)c1cn(-c2ccccc2)nc1-c1cccs1)c1ccccc1 (configuration not stated)	-10.4	5.1	18189*	6.6	-26.9
Cc1ccc(S(=O)(=O)NCc2ccc3c(c2)OCO3)cc1C	24.2	?	3297	-5.7	-15.8
CN(C)CCn1c2c(c(SCC(=O)Nc3ccccc3[N+](=O)[O-])nc1=O)CCCC2	/	/	/	/	-2.0
CN1/C(=C(\C#N)c2nc3ccccc3s2)Sc2ccccc21	/	/	/	/	-18.0
O=C(CSc1ccc(-c2ccc(Br)cc2)nn1)N1CCOCC1	3.4	-0.6	3957	0.4	-5.8
C1CCN(c2nc3nonc3nc2N2CCCCC2)CC1	-4.5	-3.9	24347*	-2.8	0.3
O=C1OC2(CCN(C(=O)CCc3ccc(Cl)c(C(F)(F)F)c3)CC2)c2ccccc21	/	/	/	/	-13.0
Cc1cc(C)c2nc3sc(C(=O)N4CCOCC4)c(N)c3cc2c1	1.2	2.0	5284	3.4	-6.1
COC(=O)c1ccc(C(=O)Nc2ccc(N)cc2N)cc1	-13.8	-30.9	2448	0.3	39.6*
C/C(=N/NC(=S)NCCc1ccccc1)c1ccco1	/	/	/	/	62.0*
CCOC(=O)c1sc(=NC(=O)c2cc3c(ccc4ccccc43)oc2=O)n(C)c1C	/	/	/	/	5.0
SMILES	Anthrax LF inh2	BoNT F protease	Bead autofluor	BoNT A protease	SSB-PriA inh
Cc1ccc(CCC(=O)Nc2ccc(Cl)c([N+](=O)[O-])c2)o1	/	/	/	/	48.0*
Cc1cccc(Nc2nc(Nc3ccc(C)c(C)c3)nc(N3CCCC3)n2)c1	/	/	/	/	-8.0
O=C(NC1CCCC1)c1ccc(CS(=O)(=O)c2cccc(C(F)(F)F)c2)o1	-1.2	-3.7	22398*	-1.1	-6.5
O=C1NC(=O)C2(Cc3ccccc3N3CCCC32)C(=O)N1c1cccc(Cl)c1 (configuration not stated)	1.0	0.6	20287*	?	-3.1
Cc1nn(C)cc1/C=N/n1nnnc1N	-10.8	5.5	17300*	6.1	/
CCN(CC)C(=O)c1cccc2nc3ccccc3nc12	-4.1	-1.4	4568	-0.9	-1.4
CN1CCN(CCCNC(=O)c2nnc(Cc3c(F)cccc3Cl)o2)CC1	-8.9	8.9	18850*	9.7	-16.7
COc1ccc(NC(=O)c2cncc(Br)c2)c(S(=O)(=O)N2CCOCC2)c1	-1.0	-2.6	2851	1.0	-10.5
O=C(CSCc1ccc(Br)cc1)N/N=C/c1ccc(Sc2cccc3cccnc23)o1	/	/	/	/	+
CC(C)CCNC[C@H](O)Cn1c2ccccc2c2ccccc21	/	/	/	/	-8.0
COc1ccc(-c2ccc(N3CCN(C(=O)C(F)(F)F)CC3)nn2)cc1OC	/	/	/	/	2.0
O=C(NC1CC1)c1cn[nH]n1	/	/	/	/	-12.0
CCCn1nc(C(=O)Nc2cccc(C(=O)OC)c2)c2ccccc2c1=O	4.9	2.0	4202	0.1	2.8
O=C1CCCN1c1cccc(NS(=O)(=O)c2ccc(N3CCCCS3(=O)=O)cc2)c1	/	/	/	/	-9.0
COc1ccc(S(=O)(=O)Cc2ccc(C(=O)N3CCC4(CC3)OCCO4)o2)cc1	-4.0	0.4	19527*	1.2	-20.5
